Assay results published in PubChem BioAssay (EPA / NIEHS).
Values joined by “and” are separate entries in the source; they are usually repeats but may differ in a detail not shown here. Identical values can stand only once. Where a structure was tested more than once in an assay, its records may differ in their call. Active and inactive are the calls of the source. The calls were made as follows: active = hit-call score of the fitted dose curve at least 0.9, where 1 is the maximum; inactive = score below 0.9.

Columns and labels:
[1] = read-out: Vascular endothelial growth factor receptor 2 (Homo sapiens) (UniProt P35968); assay: BSK_4H_VEGFRII: BioMAP Diversity Plus: 4H Assay for Vascular endothelial growth factor receptor 2 (VEGFR2) Biomarker Activity (AID 2283031); settings: primary human endothelial cells (HUVEC); actives raise or lower the signal;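 as to AC50: cell-surface VEGFR2 protein level quantified by ELISA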
Summary of the method: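 VEGFRII levels on human vascular endothelial primary cells were determined by ELISA at 24 hours post-dosing, with gain- or loss-of-signal fitted against DMSO controls.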

[2] = read-out: Human Leukocyte Antigen - DR isotype (HLADR), HLA-DRA (gene 3122); assay: BSK_BE3C_HLADR: BioMAP Diversity Plus: BE3C Assay for Human Leukocyte Antigen - DR isotype (HLADR) Biomarker Activity (AID 2283032); settings: primary human bronchial epithelial cells; actives raise or lower the signal
Summary of the method: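 Human primary bronchial epithelial cells (BE3C system) exposed to compound for 24 hours; cell-surface HLA-DR measured by ELISA, fitted bidirectionally relative to DMSO. Total protein by SRB in parallel cultures tracked cytotoxicity.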

[3] = read-out: Vascular cell adhesion molecule 1 (VCAM1), VCAM1 (gene 7412); assay: BSK_4H_VCAM1: BioMAP Diversity Plus: 4H Assay for Vascular cell adhesion molecule 1 (VCAM1) Biomarker Activity (AID 2283033); settings: primary human endothelial cells (HUVEC); actives raise or lower the signal
Summary of the method: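 Primary human umbilical vein endothelial cells, 4H stimulation system, treated for 24 h; cell-surface VCAM-1 quantified by ELISA. Bidirectional fitting against DMSO; cytotoxicity tracked by SRB total-protein staining in parallel cultures.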

[4] = read-out: Interferon-gamma inducible Protein 10 (IP10), CXCL10 (gene 3627); assay: BSK_BE3C_IP10: BioMAP Diversity Plus: BE3C Assay for Interferon-gamma inducible Protein 10 (IP10) Biomarker Activity (AID 2283034); settings: primary human bronchial epithelial cells; actives raise or lower the signal
Summary of the method: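 Primary human bronchial epithelial cells, with IP-10 measured by ELISA 24 hours after chemical dosing. Bidirectional fit against DMSO; cytotoxicity checked by SRB total protein staining in parallel cultures.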

[5] = read-out: Monokine induced gamma interferon (MIG), CXCL9 (gene 4283); assay: BSK_BE3C_MIG: BioMAP Diversity Plus: BE3C Assay for Monokine induced gamma interferon (MIG) Biomarker Activity (AID 2283035); settings: primary human bronchial epithelial cells; actives raise or lower the signal
Summary of the method: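 Primary human bronchial epithelial cells treated for 24 h; MIG levels measured by ELISA, fitted bidirectionally versus DMSO. Parallel SRB total-protein staining assessed cytotoxicity.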

[6] = read-out: Transforming growth factor beta 1 (TGFb1), TGFB1 (gene 7040); assay: BSK_BE3C_TGFb1: BioMAP Diversity Plus: BE3C Assay for Transforming growth factor beta 1 (TGFb1) Biomarker Activity (AID 2283036); settings: primary human bronchial epithelial cells; actives raise or lower the signal
Summary of the method: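 Primary human bronchial epithelial cells dosed with chemical; TGF-b1 measured by ELISA 24 h after dosing. Bidirectional curve fitting against DMSO negative control; SRB total-protein staining in parallel cultures gauged cytotoxicity.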

[7] = read-out: Plasminogen activator inhibitor-1 (PAI1), SERPINE1 (gene 5054); assay: BSK_BE3C_PAI1: BioMAP Diversity Plus: BE3C Assay for Plasminogen activator inhibitor-1 (PAI1) Biomarker Activity (AID 2283037); settings: primary human bronchial epithelial cells; actives raise or lower the signal
Summary of the method: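 Primary human bronchial epithelial cells (BE3C system) exposed 24 h; PAI-1 quantified by ELISA. Parallel sulforhodamine B staining of total protein flags cytotoxicity. Bidirectional fit versus DMSO.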

[8] = read-out: urokinase plasminogen activator (uPA), PLAU (gene 5328); assay: BSK_BE3C_uPA: BioMAP Diversity Plus: BE3C Assay for urokinase plasminogen activator (uPA) Biomarker Activity (AID 2283038); settings: primary human bronchial epithelial cells; actives raise or lower the signal
Summary of the method: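 Measured by ELISA: uPA from human primary bronchial epithelial cells 24 h after chemical treatment. Values derive from bidirectional curve fitting with DMSO serving as negative control. Total protein by SRB staining in parallel wells flagged overt cytotoxicity.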

[9] = read-out: Urokinase-type plasminogen activator receptor (uPAR), PLAUR (gene 5329); assay: BSK_BE3C_uPAR: BioMAP Diversity Plus: BE3C Assay for Urokinase-type plasminogen activator receptor (uPAR) Biomarker Activity (AID 2283039); settings: primary human bronchial epithelial cells; actives raise or lower the signal
Summary of the method: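 Primary human bronchial epithelial cells dosed for 24 h; uPAR quantified by ELISA with bidirectional fitting against DMSO. Overt cytotoxicity assessed in parallel cultures by SRB total-protein staining (0.1% SRB, 560 nm).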

[10] = read-out: Interleukin-6 (IL6), IL6 (gene 3569); assay: BSK_CASM3C_IL6: BioMAP Diversity Plus: CASM3C Assay for Interleukin-6 (IL6) Biomarker Activity for (AID 2283040); settings: primary human coronary artery smooth muscle cells; actives raise or lower the signal

Measured: AC50

Cc1ccc(O)c(C)c1
active: [3] 5.94 µM | [10] 1.29 µM
inactive: all other assays above

CC1=C2C[C@H]3[C@@H](CC=C4C[C@@H](O)CC[C@@]43C)[C@@H]2CC[C@]12O[C@@H]1C[C@H](C)CN[C@H]1[C@H]2C
inactive: all assays above

O=NN(c1ccccc1)c1ccccc1
not listed: [1]
inactive: all other assays above

Cc1ccccc1[N+](=O)[O-]
not listed: [7]
inactive: all other assays above

C1CC2OC2CC1C1CO1 (centres undefined)
not listed: [7]
inactive: all other assays above

O=C(N[C@H]1CN2CCC1CC2)c1cc2ccoc2cn1
inactive: all assays above

CCOP(=S)(OCC)SCSC(C)(C)C
inactive: all assays above

C=CC(=O)NCNC(=O)C=C
not listed: [7]
inactive: all other assays above

COc1ccc(O)c(C(C)(C)C)c1
not listed: [6]
inactive: all other assays above

CO/C=C(/C(=O)OC)c1ccccc1COc1cccc(C(F)(F)F)n1
active: [3] 4.02 µM | [4] 3.97 µM | [10] 5.93 µM
inactive: all other assays above

Nn1cnnc1
not listed: [1]
inactive: all other assays above

NS(=O)(=O)C(F)(F)C(F)(F)C(F)(F)C(F)(F)C(F)(F)C(F)(F)C(F)(F)C(F)(F)F
active: [1] 28.5 µM and 30 µM | [2] 5.61 µM and 37.8 µM and 37.6 µM | [3] 32.1 µM and 50.1 µM and 46 µM | [4] 10.2 µM and 27 µM and 23.1 µM | [5] 58.2 µM and 54.8 µM | [6] 10.5 µM | [8] 47.3 µM and 55.1 µM | [9] 51.1 µM and 54.9 µM
inactive: [1] | [5] | [8] | [9] | [10]

O=C(O)C(F)(F)C(F)(F)C(F)(F)C(F)(F)C(F)(F)C(F)(F)C(F)(F)C(F)(F)C(F)(F)F
active: [2] 11.1 µM and 9.13 µM and 11.4 µM | [3] 33.8 µM and 46.9 µM and 46 µM | [4] 9.39 µM and 8.59 µM and 8.35 µM | [5] 28.6 µM and 26.9 µM and 12.7 µM | [6] 10 µM | [7] 14.2 µM and 14.4 µM and 12.8 µM | [8] 16.1 µM and 7.94 µM | [9] 30.8 µM and 16.4 µM and 14.7 µM
inactive: [8] | [10]

CCC(C)(CC)c1cc(NC(=O)c2c(OC)cccc2OC)on1
not listed: [7]
inactive: all other assays above

CCC(C)(c1ccc(O)cc1)c1ccc(O)cc1
active: [2] 24.5 µM | [4] 28.9 µM | [8] 4.96 µM
not listed: [3] | [7]
inactive: all other assays above
